Experimental data published in PubChem BioAssay (Tox21).
Inconclusive results are not listed. A call without a number means that no potency is given here. Calls of active or inactive are those of the source. Calls come from the whole dose curve.

Molecular target: D(2) dopamine receptor (Homo sapiens) (UniProt P14416)
Assay: Dopamine D2 receptor (DRD2) small molecule agonists, cell-based qHTS assay (AID 1963594); note: nearly all actives have a fitted effect of over 35% in size
Conditions: HEK293-DRD2 cAMP HTRF, agonist mode, 30 min; series mostly up to 92.4 µM
Description: National Center for Advancing Translational Sciences [NCATS]
Division of Preclinical Innovation [DPI]
U.S. Environmental Protection Agency [EPA]
National Institutes of Environmental Health Sciences [NIEHS]
National Toxicology Program [NTP]
U.S. Food and Drug Administration [FDA]
DRD2 is the D2 subtype of the dopamine receptor, which is coupled to Gi subtype of G protein-coupled receptor. This G protein-coupled receptor inhibits adenylyl cyclase activity. The DRD2-HEK293 cell line stably expressing D2 dopamine receptor can be used for screening agonists and antagonists of interactions between D2 and its ligands. The Hek293-DRD2 cAMP assay is based on HTRF technology. It measures changes of cAMP accumulation in response to Gi coupled GPCR activation or inhibition.
Tox21 Assay Protocol Summary:
DRD2-Hek293 cells were dispensed at 600 cells/3uL/well in 1536-well white plates using a Multidrop Dispenser. After the assay plates were incubated at a 37 C/5% CO2 incubator for 24 h, 1 uL of Ro20-1724 at final concentration of 0.1 mM was transferred to the assay plate by a Flying Reagent Dispenser. Following Ro20-1724 addition, 23 nL of compound dissolved in DMSO, positive controls or DMSO only was added to the assay plates via Wako pintool station. The assay plates were incubated at room temperature for 10 min. Next, 1 uL of NKH477 at 200nM was added into the plates. After the assay plates were incubated at room temperature for an additional 30 min, 2.5 ul/well of cAMP-d2 and 2.5 ul/well of anti-cAMP-cryptate were added respectively into the assay plates using a Flying Reagent Dispenser. The plates were incubated at room temperature for 1 h. The fluorescence intensity in the plates was measured at 340 nm excitation and 665 & 620 nm emission by an Envision plate reader.
Potency is the fitted concentration of half-maximal effect.

D(2) dopamine receptor (Homo sapiens), sequence (P14416 whole entry, looked up): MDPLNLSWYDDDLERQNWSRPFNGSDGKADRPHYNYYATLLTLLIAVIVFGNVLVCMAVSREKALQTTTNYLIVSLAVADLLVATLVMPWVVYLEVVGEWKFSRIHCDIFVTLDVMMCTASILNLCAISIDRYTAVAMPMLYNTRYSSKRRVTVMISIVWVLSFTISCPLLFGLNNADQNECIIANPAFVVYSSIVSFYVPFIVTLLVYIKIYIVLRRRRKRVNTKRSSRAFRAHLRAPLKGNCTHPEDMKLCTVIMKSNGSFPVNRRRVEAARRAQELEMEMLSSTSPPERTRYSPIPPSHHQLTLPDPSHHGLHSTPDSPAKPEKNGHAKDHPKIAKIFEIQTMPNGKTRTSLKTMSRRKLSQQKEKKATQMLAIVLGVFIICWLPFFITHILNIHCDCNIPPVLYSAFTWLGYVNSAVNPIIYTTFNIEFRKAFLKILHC

Question: With `C#CC(O)(C=CCl)CC` (stereo not given) as the compound, how does the Potency read?
Answer: Its Potency is “inactive”.

Question: With `O=C1C(Cl)C(CCl)CN1c1cccc(C(F)(F)F)c1` (stereo not given) as the compound, how does the Potency read?
Answer: The Potency was “inactive”.

Question: `CCC[CH2][Sn]([CH2]CCC)([O]C(C)=O)[O]C(C)=O` was tested. Which Potency did it give?
Answer: The Potency was “inactive”.

Question: How did the Potency turn out when `Oc1c(Cl)c(Cl)cc(Cl)c1Cl` was run?
Answer: The Potency was “inactive”.

Question: For `C=CCC1=C(C)[C@@H](OC(=O)[C@@H]2[C@@H](C=C(C)C)C2(C)C)CC1=O`, which Potency is on record?
Answer: The Potency was “inactive”.

Question: How did the Potency turn out when `O=C(NC(=O)c1c(F)cccc1F)Nc1cc(Cl)c(OC(F)(F)C(F)F)c(Cl)c1` was run?
Answer: The Potency was “inactive”.

Question: With `CCCCOC(=O)[C@@H](C)Oc1ccc(Oc2ccc(C#N)cc2F)cc1` as the compound, how does the Potency read?
Answer: Its Potency is “inactive”.

Question: Which Potency does the source give for `NC(=O)C(Cl)Cl` here?
Answer: The Potency was “inactive”.

Question: How did the Potency turn out when `COP(=S)(OC)Oc1c(Cl)cc(C)cc1Cl` was run?
Answer: Its Potency is “inactive”.

Question: For `COc1ncc(F)c2nc(S(=O)(=O)Nc3c(F)cccc3F)nn12`, which Potency is on record?
Answer: The Potency was “inactive”.

Question: Which Potency does the source give for `CC(C)N(CCC(C(N)=O)(c1ccccc1)c1ccccn1)C(C)C` (stereo not given) here?
Answer: Its Potency is 11.4 µM (active).

Question: `O=c1[nH]c2ccccc2n1C1CCNCC1` was tested. Which Potency did it give?
Answer: Its Potency is “inactive”.

Question: With `C(COCC1CO1)OCC1CO1` (stereo not given) as the compound, how does the Potency read?
Answer: The Potency was “inactive”.

Question: With `COc1cc(CC(C)N)cc2c1OCO2` (stereo not given) as the compound, how does the Potency read?
Answer: The Potency was “inactive”.

Question: `C[N+](C)(C)CCOC(=O)C(O)(c1ccccc1)c1ccccc1` was tested. Which Potency did it give?
Answer: The Potency was “inactive”.

Question: With `CC(Cc1ccccc1)NCc1ccccc1Cl` (stereo not given) as the compound, how does the Potency read?
Answer: Its Potency is “inactive”.

Question: `CN1CCN(C(=O)O[C@H]2c3nccnc3C(=O)N2c2ccc(Cl)cn2)CC1` was tested. Which Potency did it give?
Answer: The Potency was “inactive”.

Question: How did the Potency turn out when `CN(CCCC(O)c1cccnc1)N=O` (stereo not given) was run?
Answer: The Potency was “inactive”.

Question: How did the Potency turn out when `CN1C[C@@H](NS(=O)(=O)N(C)C)C[C@@H]2c3cccc4c3c(cn4C)C[C@H]21` was run?
Answer: The Potency was 3.76 µM (active).

Question: Which Potency does the source give for `Cn1c(CCCC(=O)O)nc2cc(N(CCCl)CCCl)ccc21` here?
Answer: The Potency was “inactive”.

Question: For `ClC1=C(Cl)C2(Cl)C(CBr)CC1(Cl)C2(Cl)Cl` (stereo not given), which Potency is on record?
Answer: Its Potency is “inactive”.

Question: `N#CCCSCCC#N` was tested. Which Potency did it give?
Answer: Its Potency is “inactive”.

Question: Which Potency does the source give for `CNC(C)Cc1ccc2c(c1)OCO2` (stereo not given) here?
Answer: The Potency was “inactive”.

Question: Which Potency does the source give for `N#Cc1cc(I)c(O)c(I)c1` here?
Answer: Its Potency is “inactive”.

Question: `O=C(O)C1(c2ccc3c(c2)OC[C@H](Cc2ccc(-c4ccccc4)cc2)[C@H]3O)CCCC1` was tested. Which Potency did it give?
Answer: The Potency was “inactive”.

Question: For `Cc1cc(SCc2sc(-c3ccc(C(F)(F)F)c(F)c3)nc2C)ccc1OCC(=O)O`, which Potency is on record?
Answer: The Potency was “inactive”.

Question: Which Potency does the source give for `CO/N=C(/C(=O)OC)c1ccccc1COc1ccccc1C` here?
Answer: Its Potency is “inactive”.

Question: Which Potency does the source give for `Clc1cccc(N2CCNCC2)c1` here?
Answer: Its Potency is “inactive”.

Question: How did the Potency turn out when `C=CCOC(C)=O` was run?
Answer: The Potency was “inactive”.

Question: For `CN(C)C1CCCCC1`, which Potency is on record?
Answer: Its Potency is “inactive”.

Question: With `CC1(C)[C@H](/C=C2\CCSC2=O)[C@@H]1C(=O)OCc1coc(Cc2ccccc2)c1` as the compound, how does the Potency read?
Answer: Its Potency is “inactive”.

Question: With `N#CC(C#N)=C(C#N)C#N` as the compound, how does the Potency read?
Answer: The Potency was “inactive”.

Question: Which Potency does the source give for `CCc1ccc(C(=O)NN(C(=O)c2cc(C)cc(C)c2)C(C)(C)C)cc1` here?
Answer: Its Potency is “inactive”.

Question: With `CCCC[N+](CCCC)(CCCC)CCCC` as the compound, how does the Potency read?
Answer: The Potency was “inactive”.

Question: With `CCSCc1ccccc1OC(=O)NC` as the compound, how does the Potency read?
Answer: The Potency was “inactive”.

Question: With `CN(C1CCCCC1)C1CCCCC1` as the compound, how does the Potency read?
Answer: Its Potency is “inactive”.

Question: For `CC(Cc1ccccc1)N(C)Cc1ccco1` (stereo not given), which Potency is on record?
Answer: Its Potency is “inactive”.

Question: `CCCC(Cn1cncn1)c1ccc(Cl)cc1Cl` (stereo not given) was tested. Which Potency did it give?
Answer: The Potency was “inactive”.

Question: With `O=C1CN=C(c2ccccc2)c2cc(Cl)ccc2N1CC1CC1` as the compound, how does the Potency read?
Answer: The Potency was “inactive”.

Question: `CC(C)(C)C(O)/C(=C\c1ccc(Cl)cc1Cl)n1cncn1` (stereo not given) was tested. Which Potency did it give?
Answer: Its Potency is “inactive”.
